# HP1b binding inh – HP1-beta chromodomain-methylated histone interaction inhibition; P83916; AlphaScreen HP1-beta / biotin-H3K9me3 peptide binding; Potency, µM (series often up to 114 µM), inactives show at the top dose activity change, negative = inhibition, usual class: inhibitors; 0.56% of 390,000 active; also: nearly all actives have a fitted effect of over 70% in size
# Target sequence (P83916 whole entry, looked up): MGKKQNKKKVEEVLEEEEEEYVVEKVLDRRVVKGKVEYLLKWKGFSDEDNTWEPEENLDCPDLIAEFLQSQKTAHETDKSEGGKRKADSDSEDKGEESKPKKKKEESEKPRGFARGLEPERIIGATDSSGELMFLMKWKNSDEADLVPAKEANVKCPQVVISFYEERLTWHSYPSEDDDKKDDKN
#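 HP1-beta protein (50 nM final) preincubated 30 min at room temperature with biotinylated H3(1-18)K9me3 peptide (50 nM) in PBS pH 7.4, 0.01% Tween-20, then compound added for 30 min. AlphaScreen streptavidin donor/nickel chelate acceptor beads (10 ug/mL final), 30 min dark, luminescence read.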
# ALOX12 inh – blocks human arachidonate 12S-lipoxygenase | P18054 | AID 1671190 | purified 12hLO, xylenol orange hydroperoxide absorbance | 1.1% of 580,000 active | Potency, µM (highest dose often 108 µM), for the others: top-dose activity change, negative = inhibition, hits mostly inhibitors; also: % is scaled to controls: 0 for no effect and ±100 for the full control effect
#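 Purified human 12hLO (150 nM final) in 25 mM Hepes, 0.01% Triton X-100, pH 7.0 was preincubated 15 min at room temperature with compound. Then 40 uM arachidonic acid was added, 30 min. Hydroperoxide was read by Fe-XO absorbance ratio 573/405 nm.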
# BAZ2B block – inhibitors of human BAZ2B bromodomain | Q9UIF8 | Potency, µM (titrated, usually from 114 µM), inactives show at the highest dose activity change, negative = inhibition, actives largely listed as inhibitors | 4.4% of 360,000 active | AlphaScreen BAZ2B-H3K14Ac peptide displacement | AID 504333; also: % is scaled to controls: 0 for no effect and ±100 for the full control effect; nearly all actives have a fitted effect of over 60% in size
#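 In this displacement format the biotinylated H3(5-23) peptide acetylated at Lys14 serves as ligand at 50 nM, with BAZ2B at 50 nM in PBS pH 7.4 containing 0.01% Tween-20. Donor and acceptor beads are 10 ug/mL final.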
# G9a inh – blocks human histone lysine methyltransferase G9a. Q96KQ7. G9a H3K9 monomethylation, AlphaScreen, 2 h. Potency, µM (doses to about 102 µM), inactives show top-dose activity, negative = inhibition, usual class: inhibitors. 8.8% of 350,000 active; also: % is scaled to controls: 0 for no effect and ±100 for the full control effect; nearly all actives have a fitted effect of over 75% in size
# Target sequence (Q96KQ7 913-1193 limits assumed): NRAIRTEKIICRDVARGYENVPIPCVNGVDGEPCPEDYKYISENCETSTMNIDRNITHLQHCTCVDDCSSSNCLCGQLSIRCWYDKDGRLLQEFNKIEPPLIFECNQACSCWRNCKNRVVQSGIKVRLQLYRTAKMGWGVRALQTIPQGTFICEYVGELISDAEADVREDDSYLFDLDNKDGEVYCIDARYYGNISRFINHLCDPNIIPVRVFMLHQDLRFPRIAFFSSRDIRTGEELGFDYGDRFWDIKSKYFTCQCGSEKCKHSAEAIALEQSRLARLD
#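 Compounds were preincubated with 20 nM G9a for 15 min, after which biotinylated H3K9 peptide (500 nM) and SAM (20 uM) started a 2 h room-temperature reaction. Monomethylated product was quantified by antibody-based AlphaScreen chemiluminescence.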
# Sfp inh – blocks B. subtilis Sfp PPTase activity; Q9F4F7; 3.5% of 310,000 active; Biochemical Sfp PPTase activity, qHTS; Potency, µM, inactives show largest response in the series, negative = inhibition, actives largely listed as inhibitors;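 also: the enzyme is Sfp with the accession as filed and its product quenches rhodamine fluorescence; 0% = enzyme reaction without inhibitor and -100% = no enzyme wells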
#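 Compounds were incubated with enzyme (final 15 nM) for 15 min at room temperature before substrate addition started the reaction. Fluorescence at 525 nm excitation, 598 nm emission was recorded immediately and after 30 minutes.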
# JMJD2A Tudor inh – inhibitors of human JMJD2A Tudor domain; O75164; AlphaScreen JMJD2A-Tudor / H3K4me3 peptide binding; Potency, µM (highest dose often 114 µM), for inactives: at the highest dose activity change, negative = inhibition, usual class: inhibitors; 4.4% of 390,000 active; also: % is scaled to controls: 0 for no effect and ±100 for the full control effect; nearly all actives have a fitted effect of over 50% in size
# * marks the source's active call; other numbers are inactive results; u = inconclusive; x = no result shown; [ ] = remark or other dose. A selection: hits, their analogues and other compounds. The true share with any hit is near 8.7%. Calls follow the shape of the dose curve; as a rule, active = well fitted curve in the direction sought with a large enough effect; inconclusive = small, poorly fitted or top-dose-only effect, or another doubt; inactive = no such curve, though single readings can be large; an effect the other way counts as inactive or inconclusive. Potency is read from the fitted curve at half-maximal effect.
SMILES,HP1b binding inh,ALOX12 inh,BAZ2B block,G9a inh,Sfp inh,JMJD2A Tudor inh
COc1ccc(CCNC(=O)CN(c2ccc(F)c(Cl)c2)S(C)(=O)=O)cc1OC,x,-31%,x,x,x,x
CC1(C)CC(C(=O)c2ccccc2)CCO1 (stereo not drawn),x,29%,x,x,x,x
O=C(CSc1nnc(-c2ccccc2O)o1)N1CCCCC1,37%,-20%,-31%,10µM*,5%,-2%
O=C(O)c1ccccc1C(=O)Nc1ccc(S(=O)(=O)Nc2ccc(F)cc2)cc1,44%,u,-1%,-8%,14%,1%
O=C(Nc1ccc(F)c(F)c1)c1ccc(-n2cncn2)c([N+](=O)[O-])c1,15%,57%,-7%,10%[12.7 µM],x,-13%
C[C@@H]1CN(Cc2nc3c(n2Cc2ccccc2)C(=O)N(CC2CC2)CCN3)C[C@H](C)O1,x,24%[176 µM],x,x,x,x
Cc1ccc(C)c(CN2C(=O)NC3(CCN(C(=O)c4ccccn4)CC3)C2=O)c1,x,22%,x,x,x,x
S=C(c1cn(CCOc2ccccc2)c2ccccc12)N1CCCC1,-9%,0%[57.4 µM],-35%,35µM*,u,-27%
CCOCCCn1c(=S)[nH]c2cc(C(=O)NCCCN(CC)CC)ccc2c1=O,27%,-23%,-14%,8.9µM*,2%,-18%
COC(=O)c1ccc([C@H]2Nc3ccc(S(=O)(=O)Nc4ccc(F)cc4)cc3[C@H]3C=CC[C@H]32)cc1,-14%,5%,u,5.6µM*,x,u
COc1ccc(C2C(C#N)=C(N)OC3=C2C(=O)CC(C)(C)C3)c2ccccc12 (stereo not drawn),x,7.9µM*,x,x,x,x
O=C(Oc1ccc(C(=S)N2CCOCC2)cc1Br)c1ccccc1F,u,u,-33%,10µM*,22µM*,-30%
O=C1Nc2ccccc2Nc2ccccc21,5%,-64%,u,14µM*,-20%,50µM*
C=CCOC(=O)C1=C(C)NC(SCC(=O)N(CC)CC)=C(C#N)C1c1ccco1 (stereo not drawn),22%,17%,-1%,u,3%,3%
Cc1noc(C)c1CCC(=O)NC1CCc2nn(CC3CC3)c(=O)n2CC1 (stereo not drawn),x,11%,x,x,x,x
CN(CCOc1ccc(F)cc1)C(=O)c1cn(C)c2ccccc12,x,-1%,x,x,x,x
Cn1cccc1CN1CCC2(C1)C(=O)N(c1ccccc1)c1ccccc12 (stereo not drawn),x,7%[6.33 µM],x,x,x,x
COCC(C)NC(=O)CSc1nc2ccccc2nc1C (stereo not drawn),x,8%,x,x,x,x
COc1cc(C(=O)OCC(=O)Nc2c(F)cccc2F)cc(OC)c1C,17%,-5%,u,45µM*,7%,5%[11.4 µM]
CN(C)CCOC1c2ccccc2CCc2ccc3ccccc3c21 (stereo not drawn),u,-115%,x,x,x,32µM*
CC(=O)Nc1ccccc1OCC(=O)NC(C)C,x,-2%,x,x,x,x
COCC(=O)N[C@H]1C[C@H]2C(=O)Nc3ccc(-c4cccs4)cc3C(=O)N2C1,x,8%[176 µM],x,x,x,x
CN(CCc1ccccn1)S(=O)(=O)c1ccccc1F,30%,0%,u,45µM*,12%,u
O=C([C@@H]1C[C@H](F)CN1C(=O)NCc1ccccc1)N1CCCCC1,x,25%,x,x,x,x
O=[N+]([O-])c1nn(-c2ccc(Cl)cc2)n(O)c1=NCc1ccncc1,21%,-13%,u,40µM*,8%,-26%
SMILES,HP1b binding inh,ALOX12 inh,BAZ2B block,G9a inh,Sfp inh,JMJD2A Tudor inh
COCCN1CCOc2nc(-c3cc4ccccc4o3)ncc2C1=O,x,10%[176 µM],x,x,x,x
COc1ccc2c(c1)c(=O)oc1cc(OCC(=O)NC3CCCCC3)ccc12,u,u,79µM*,11µM*,-9%,40µM*
COc1ccccc1/C=C/C(=O)NNC(=O)c1cc(C)oc1C,22%,22%,-7%,-32%,x,-17%
CC1(C)[C@H]2CC[C@@H](CNC(=O)c3ccccn3)[C@@H]1C2,x,15%[176 µM],x,x,x,x
CN(C)c1ccc(-c2csc(C(O)(c3ccccc3)C(F)(F)F)n2)cc1 (stereo not drawn),x,18µM*,x,x,x,x
CN(C)/C=N/c1cc(=O)[nH]c(=O)n1CC1CC1,30%,14%,-2%,13%,23%,-16%
COc1cccc(C(=O)Nc2cc3c(cc2N2CCOCC2)n(C)c(=O)n3C)c1,80%,-4%,u,20µM*,-3%,-7%
COc1cc(/C=C/CN2CCN(Cc3ccc(C)o3)C(CCO)C2)ccc1O (stereo not drawn),-14%,0%,-24%,79µM*,2%,-20%
O=C(/C=C/c1ccco1)OCC(=O)C12CC3CC(CC(C3)C1)C2,x,40µM*,x,x,x,x
Nc1nonc1C(=O)N/N=C/c1ccc(-c2cccc(C(=O)O)c2)o1,x,x,u,32µM*,56µM*,x
NC(=O)c1ccc(CC2CCN(C(=O)C3CCOCC3)CC2)cc1,x,3%,x,x,x,x
Cc1cc(C)cc(Nc2nc(N)c(C#N)c(CC#N)c2C#N)c1,x,38%,x,x,x,x
COc1ccccc1N1CCN(CC(=O)Nc2ccc(S(=O)(=O)N3CCCCCC3)cc2)CC1,22%,29%,-7%,5%[2.33 µM],x,-28%
O=[N+]([O-])c1ccc(N2CCN(Cc3cccc([N+](=O)[O-])c3)CC2)cc1,-7%,-5%,u,-11%,3%,u
Cc1ncsc1CN1CCCCCCNC(=O)CC1,x,-6%,x,x,x,x
COCCNCCCOc1ccc(Br)cc1Cl,u,u,u,10µM*,6%,3.2µM*
O=C1OC(c2ccccc2)=C/C1=C/N1CCOCC1,-7%,u,-31%,8.9µM*,20µM*,-31%
Cc1ccc(C(=O)CSc2cc(C)[nH]c(=O)n2)cc1,-4%,u,45µM*,-9%[0.501 µM],-21%,u
COc1ccccc1C(=O)/C=C/c1ccc(N2CCCCC2)c([N+](=O)[O-])c1,32µM*,-21%,6.3µM*,13µM*,1%,8.9µM*
Nc1nccnc1C(=O)NCc1ccco1,x,-7%,x,x,x,x
CCOC(=O)C1=C(C)NC(=O)NC1c1cc2c(cc1Br)OCO2 (stereo not drawn),57%,0%,55%,-13%[59 µM],2%,u
O=[N+]([O-])c1ccc(N2CCN(Cc3ccccc3)CC2)s1,5%,-17%,u,-30%[2.33 µM],2%,-16%
O=C(CN1C(=O)S/C(=C\c2ccc(Cl)cc2)C1=O)NC1C=CS(=O)(=O)C1 (stereo not drawn),0%,-16%,-13%[57.1 µM],10%,-4%,20µM*

# Bioassay records deposited in PubChem by National Center for Advancing Translational Sciences (NCATS).
